The values that follow come from PubChem BioAssay (Tox21).

SMILES strings stand for the structures. The source made the active and inactive calls. Entries that show only a call come without a potency. Calls come from the whole dose curve.

Thyrotropin-releasing hormone receptor (Homo sapiens), sequence (P34981 whole entry, looked up): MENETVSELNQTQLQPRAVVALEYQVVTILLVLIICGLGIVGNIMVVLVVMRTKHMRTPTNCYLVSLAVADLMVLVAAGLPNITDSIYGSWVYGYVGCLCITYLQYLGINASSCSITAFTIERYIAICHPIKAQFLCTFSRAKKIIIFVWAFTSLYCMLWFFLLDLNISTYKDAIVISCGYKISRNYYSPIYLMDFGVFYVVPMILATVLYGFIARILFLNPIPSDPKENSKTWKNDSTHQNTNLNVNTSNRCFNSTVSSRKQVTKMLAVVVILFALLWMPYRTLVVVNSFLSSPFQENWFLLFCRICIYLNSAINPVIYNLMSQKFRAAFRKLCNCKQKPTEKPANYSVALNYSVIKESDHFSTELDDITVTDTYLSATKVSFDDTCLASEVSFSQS

The test has as its target Thyrotropin-releasing hormone receptor (Homo sapiens) (UniProt P34981). The test can be described thus: qHTS assay to identify small molecule agonists of the thyrotropin-releasing hormone receptor (TRHR) signaling pathway (AID 1346891).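 Note: HEK293 cells expressing TRHR with calcium dye readout.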 The settings on record: TRHR-HEK293 calcium fluorescence, agonist mode; series mostly up to 57.6 µM. An excerpt:
National Center for Advancing Translational Sciences [NCATS] NIH Chemical Genomics Center [NCGC] U.S. Environmental Protection Agency [EPA] National Institutes of Environmental Health Sciences [NIEHS] National Toxicology Program [NTP] Assay overview: Thyrotropin-releasing hormone (TRH) receptor (TRHR) is a G-protein-coupled receptor which binds the tripeptide thyrotropin releasing hormone. TRHR is found in the brain and, when bound by TRH, acts (through phospholipase C) to increase intracellular inositol trisphosphate. It plays a crucial role in the anterior pituitary where it controls the synthesis and secretion of thyroid stimulating hormone and prolactin. The TRHR-Hek293 assay is a cell-based assay, and it has the potential to screen G protein-coupled receptors. A compound/drug can either activate (agonist) or suppress (antagonist) GPCRs that can be monitored by levels of intracellular calcium. Using this assay, the Tox21 10K compound library was screened to identify potential TRHR agonists.
Assay Protocol Summary: The TRHR-Hek293 cells were dispensed at 1500cells/4uL/well in 1536-well black-clear bottom plates using a Multidrop dispenser. After the assay plates were incubated at a 37 C/5% CO2 incubator for 18 hours, 4 uL of Dye-Loading Solution was added to each well. The plates were incubated at 37 C for 2 hours. For agonist mode, 23 nL of compounds dissolved in DMSO, positive controls or DMSO only was transferred to the assay plate by a pin tool. The fluorescence intensity in the plates was measured using FDSS 7000EX kinetic plate reader for 3 min at 1 sec intervals. Each test compound was measured at 15 concentrations and in triplicates.
Regarding `C=CC(=O)OCCOCCOCCOCCOC(=O)C=C`, the Potency result is “inactive”.

With `Cc1ccccc1S(=O)(=O)O`, the Potency entry is “inactive”.

Turning to `CCCCCCCCCc1ccc(OCCOCCO)cc1`, the Potency result is “inactive”.

With `NCCCN1CCOCC1`, the Potency result is “inactive”.

In the case of `CN(Cc1ccc(C(C)(C)C)cc1)Cc1cccc2ccccc12`, the Potency result is “inactive”.

As to `CCC(C)c1cc(C(C)(C)C)c(O)c(C(C)(C)C)c1` (stereo not given), the Potency entry is “inactive”.

For the compound `CC/C=C\CCOC(=O)CC`, the Potency entry is “inactive”.

For the compound `C=CC(=O)OCCOCCOC(=O)C=C`, the Potency entry was “inactive”.

For the compound `CCCCC(CC)CN1C(=O)C2C3C=CC(C3)C2C1=O` (stereo not given), the Potency entry was “inactive”.

In the case of `OC(CN1CCC(Cc2ccc(F)cc2)CC1)c1ccc(Cl)cc1` (stereo not given), the Potency result is “inactive”.

For `CC(C)(C)OCC1CO1` (stereo not given), the Potency result was “inactive”.

As for `CCC(C)O` (stereo not given), the Potency result was “inactive”.

As for `O=C(O)c1ccco1`, the Potency entry is “inactive”.

Regarding `CCCCCCCN`, the Potency entry is “inactive”.

For `CCCCCCCCCCCCCCOS(=O)(=O)O`, the Potency entry is “inactive”.

Regarding `C#CCN(C)CCCOc1ccc(Cl)cc1Cl`, the Potency entry is “inactive”.

As to `CCCCc1ncc(/C=C(\Cc2cccs2)C(=O)O)n1Cc1ccc(C(=O)O)cc1`, the Potency result is “inactive”.

`CCCCCCCCCCCc1ccccc1`: the Potency result is “inactive”.

Regarding `NS(=O)(=O)c1ccc(N2CCCCS2(=O)=O)cc1`, the Potency result was “inactive”.

`CC(C)(COC(=O)c1ccccc1)COC(=O)c1ccccc1`: the Potency result was “inactive”.

Regarding `Cc1ncc(CO)c(C=O)c1O`, the Potency entry was “inactive”.

As for `O=C1[C@H]2CCCC[C@H]2C(=O)N1CCCCN1CCN(c2nsc3ccccc23)CC1`, the Potency result was “inactive”.

As to `Cc1cccc(C)c1NC(=O)CN(CC(=O)O)CC(=O)O`, the Potency entry is “inactive”.

With `CN1Cc2cc(C(=O)N3CCC(C4CCNCC4)CC3)ccc2NC(CC(=O)O)C1=O` (stereo not given), the Potency entry is “inactive”.

Turning to `C[N+]1(C)CCC(OC(=O)C(O)(c2ccccc2)C2CCCC2)C1` (stereo not given), the Potency result was “inactive”.

For the compound `C[C@H]1C[C@H]2[C@@H]3CCC4=CC(=O)C=C[C@]4(C)[C@@]3(Cl)[C@@H](O)C[C@]2(C)[C@@]1(O)C(=O)CO`, the Potency result was “inactive”.

For the compound `COc1ccc(C(=O)c2ccc(OC)cc2O)c(O)c1`, the Potency result is “inactive”.

In the case of `NC(=O)C(c1ccccc1)(c1ccccc1)[C@@H]1CCN(CCc2ccc3c(c2)CCO3)C1`, the Potency entry was “inactive”.

With `C[Si](C)(CCCN)O[Si](C)(C)CCCN`, the Potency entry is “inactive”.

Regarding `CC(COCCO)OCCO` (stereo not given), the Potency entry was “inactive”.

For the compound `CCCCC/C=C\C/C=C\CCCCCCCC(=O)NC(C)c1ccccc1` (stereo not given), the Potency entry was “inactive”.

As for `COc1ccc(-c2nc3ccc(C4=NNC(=O)CC4C)cc3[nH]2)cc1` (stereo not given), the Potency entry is “inactive”.

For the compound `CC(CSC(=O)c1ccccc1)C(=O)N1C[C@@H](Sc2ccccc2)C[C@H]1C(=O)O` (stereo not given in full), the activation was -0.201% [at 11.8 µM] (inactive).

With `CCCCCCCC/C=C\CCCCCCCC(=O)OCC`, the Potency result was “inactive”.

On to `Nc1ccccc1S(=O)(=O)c1ccccc1`, for which the Potency result was “inactive”.

Regarding `C[C@H](CCC(=O)O)[C@H]1CC[C@H]2[C@@H]3CC[C@@H]4C[C@H](O)CC[C@]4(C)[C@H]3C[C@H](O)[C@]12C`, the Potency entry is “inactive”.

With `CN1CCC(=C2c3ccccc3Sc3ccccc32)CC1`, the Potency result was “inactive”.

Take `CCN(CC)CCNC(=O)c1cc(Br)c(N)cc1OC`: the Potency result was “inactive”.

Take `Brc1c2ccccc2c(Br)c2ccccc12`: the activation is 0.0356% [at 5.23 µM] (inactive).

For `O=C(O)c1ccccc1Cl`, the Potency entry was “inactive”.
